Measured values as given in article PMC5540273 (PLoS ONE, 2017).

Test system: HPK1
Settings: concentration: 1 μM, replicates: in singlicate; n = 1
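Note: KINOMEscan kinase panel screen.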

Row | SMILES | %Inh [%]
1 | Cn1cncc1-c1ccc2ncnc(Nc3ccc(OCc4ccccc4)cc3)c2c1 [GW320571] | 32
2 | Cc1cc(-c2ccc3c(c2)CC[C@@H](N[C@@H](C)c2ccccc2)C3)cnc1N.Cl [GW412617] | 55
3 | Fc1cccc(COc2nnc(-c3ccc4c(c3)CCO4)o2)c1 | 0
4 | O=C(Nc1n[nH]c2cc(-c3cccc(F)c3F)ccc12)C1CC1 [SB-733894] | 0
5 | COc1cc(Nc2nccc(N3CCC(NC(=O)Nc4cc(C)ccc4C)C3)n2)cc(OC)c1OC (centres unmarked) [GSK1379762] | 66
6 | CC(C)(C)c1ccc(C(=O)Nc2cn3cc(Cl)ccc3n2)cc1 | 4
7 | COc1ccc2nc(-c3cccc(C)n3)nc(Nc3ccncc3)c2c1 [GSK204919] | 28
8 | Cc1c(O)cccc1Nc1ccnc2ccc(C(F)(F)F)cc12.Cl [GW466413] | 3
9 | Cc1ccc(-c2cc(-c3c[nH]nc3-c3ccccn3)ccn2)cc1 [GW684088] | 24
10 | O=S(=O)(c1ccc(-c2ccnc3[nH]ccc23)cc1)N1CCCC1 [GSK846226] | 25
11 | Cn1ccc2ncnc(Oc3cccc(C(=O)Nc4ccccc4)c3)c21 | 2
12 | CCCc1ccc(S(=O)(=O)NC2CCN(c3ccnc(Nc4ccc(F)cc4)n3)C2)cc1 (centres unmarked) [GSK1379715] | 37
13 | O=C1NC(=O)C(N2CCc3ccccc32)=C1c1ccccc1Cl [SB-373598] | 0
14 | COC(=O)c1c(-c2ccccc2)c2cc(OC)ccc2c(=O)n1Cc1ccccc1 | 0
